According to PubChem BioAssay (NCI):
About 83,000 compounds went through this panel and 20% of them were active in at least one assay; those are over-represented in the sample as a whole.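 Activity criterion: percent growth below 10, measured after cells in 96-well plates were exposed to a single compound concentration for 48 hours.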 A number with no mark means an inactive call. Calls of active or inactive are those of the source.

The compounds below were run on UACC-257 melanoma (assay: NCI-60 one-dose screen, 48 h (100 = growth as untreated, 0 = no growth, -100 = all killed)). Conditions: 10 µM unless noted.

Structure (SMILES) | growth
C=C1CCC2C3(C)COC(c4cc(F)cc(F)c4)OC3CCC2(C)C1CC(O)C1=CCOC1=O (stereo not drawn) | 73.7%
CC(=O)Nc1ccc(C(=O)NC(=S)Nc2ccc(S(N)(=O)=O)cc2)cc1 | 95.2%
COc1cc(C2CC(c3cc(OC)c(OC)c(OC)c3)=Nc3c(N)nc(N)nc3N2)ccc1Oc1nc(NCCO)nc(N2CCOCC2)n1 (stereo not drawn) | 105%
CC1=C(C(=O)c2ccccc2)C(c2cccc(Cl)c2Cl)n2c(nc3ccccc32)N1 (stereo not drawn) | 76.2%
CN1CCc2c(sc3ncnc(N/N=C/c4ccc(Cl)cc4Cl)c23)C1 | -12.3% (active)
O=C(COc1ccc(NC(=O)Nc2ccc(Cl)c(Cl)c2)cc1)N=Nc1c(O)[nH]c2ccc(Br)cc12 | -76.5% (active)
Cn1cc(NC(=O)c2cc(NC(=O)c3ccc(C#Cc4ccccc4)cc3)cn2C)cc1C(=O)NCCCN1CCOCC1 | -28.8% (active)
COCOc1cc2oc(C(=O)N[C@@H](Cc3ccccc3)C(O)C(=O)NCc3ccccc3)c(C)c(=O)c2cc1OCOC (stereo partly drawn) | 61.1%
Cc1ccc(C(=O)CSc2nc3ccc(C)cc3c(=O)n2-c2ccc(F)cc2)cc1 | 85.9%
CC(C)c1ccc2c(N)c(C(=O)Nc3ccc(C(F)(F)F)cn3)sc2n1 | 60%
CN(C)CCn1c2ccccc2c2nc3ccc([N+](=O)[O-])cc3nc21 | -13.2% (active)
COc1cc2c(c(OC)c1OC)C(=O)CC(c1cccc(NC(=O)c3cc(NC(=O)[C@H](CO)NC(=O)OC(C)(C)C)ccc3Cl)c1)O2 (stereo partly drawn) | 26.9%
Cc1cccc(NC(=O)[C@]23CCC(C)(C)CC2C2=CCC4[C@@]5(C)C[C@@H](O)[C@H](O)[C@@](C)(CO)C5CC[C@@]4(C)[C@]2(C)CC3)c1 (stereo partly drawn) | 39.8%
CC(=O)Nc1ccc(-n2cnc3ccc(-c4ccc(O)cc4)cc32)cc1 | 67.3%
NC(=S)Nc1cccc(NC(N)=S)c1 | 98.1%
O=C(/C=C/c1ccc(O)c(O)c1)NC1CCOC1O (stereo not drawn) | 102%
CCN1C(=O)/C(=N\N=C(/C)c2ccc3c(c2)Nc2ccccc2S3)c2cc(Cl)ccc21 | 25.7%
S=C(NCCc1ccccc1)Nc1ccc(OCc2nc3ccccc3[nH]2)cc1 | 99.1%
COc1ccc(-c2nc(SC(C)C)nc(NCCc3c[nH]c4ccccc34)c2C#N)cc1 | 82.5%

Structure (SMILES) | growth
S=C(Nc1ccccc1)Nc1ccc(OCc2nc3ccccc3[nH]2)cc1 | 48.2%
CC1(C)CC[C@]2(C(=O)Nc3ccc(Br)cc3)CC[C@]3(C)C(=CCC4[C@@]5(C)C[C@@H](O)[C@H](O)[C@@](C)(CO)C5CC[C@]43C)C2C1 (stereo partly drawn) | 11.1%
CC12CC[C@@H]3[C@]4(C)COC(c5c(F)cccc5F)O[C@@H]4CC[C@@]3(C)[C@@H]1CC(C1=CCOC1=O)O2 (stereo partly drawn) | 64.6%
Cc1ccc(Cc2cnc(NC(=O)c3ccc(/C=C4\SC(=S)N(C)C4=O)cc3)s2)cc1 | 30.4%
CC(=O)Nc1ccc(-n2cnc3cc(-c4ccc(O)cc4)ccc32)cc1C(F)(F)F | 39.7%
Cn1cc(NC(=O)c2cc(NC(=O)c3ccc(/C=C/c4ccccc4)cc3)cn2C)cc1C(=O)NCCCN1CCOCC1 | 77.9%
CN(C)CCCNC(=O)c1cc(NC(=O)c2cc(NC(=O)c3ccc(/C=C/c4ccccc4)cc3)cn2C)cn1C | 54.2%
CC(=O)OC[C@@]1(C)C2CC[C@]3(C)C(CC=C4C5CC(C)(C)CC[C@]5(C(=O)Nc5ccc(Br)cc5)CC[C@]43C)[C@@]2(C)C[C@@H](OC(C)=O)[C@@H]1OC(C)=O (stereo partly drawn) | 20%
COc1ccc(NC(=O)Cn2c(O)c(N=Nc3ccc(S(N)(=O)=O)cc3)c3ccccc32)cc1 | 67%
S=C(Nc1ccc(OCc2nc3ccccc3[nH]2)cc1)NC1CCCCC1 | 95.5%
Cc1ccc(NC(=O)[C@]23CCC(C)(C)CC2C2=CCC4[C@@]5(C)C[C@@H](O)[C@H](O)[C@@](C)(CO)C5CC[C@@]4(C)[C@]2(C)CC3)cc1 (stereo partly drawn) | 39.8%
O=S(=O)(Nc1cccc(-n2cnc3cc(-c4ccc(O)cc4)ccc32)c1)C1CC1 | 68.4%
Cn1cc(-c2nnc(N)nc2-c2c[nH]c3ccccc23)c2cccnc21 | 62.3%
CN(C)c1ccnc(CNCCSC2(c3ccc(C(F)(F)F)cc3)c3ccccc3CCc3ccccc32)c1 | -59.8% (active)
CC1=C(C(=O)OC(C)C)C(c2cccc(O)c2)NC(=S)N1 (stereo not drawn) | 92.8%
N/N=C(\N)c1c(N)nc(=S)[nH]c1-c1ccc(Cl)cc1Cl | 108%
COc1ccc2[nH]cc(-c3nnc(N)nc3-c3c[nH]c4ncc(Br)cc34)c2c1 | 127%
COc1cc(C2CC(c3cc(OC)c(OC)c(OC)c3)=NN2c2ccccc2)ccc1OCc1ccc(C)cc1 (stereo not drawn) | 101%
O=C(N/N=C/c1ccc(-c2ccc(O)cc2)o1)c1[nH]c2ccc(Br)cc2c1-c1ccccc1 | 27.4%
